# An excerpt weighted towards active compounds, which were near 3.6% of everything screened.
# HSF1 inh: HSF1 inhibition | NIH3T3-HGL HSE-luciferase, MG132-induced, luminescence 8 h; stronger effect = lower value | AID 2098 | activity change, negative = inhibition, % at 7.5 µM (by protocol) | 300,000 tested, 0.77% active;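 active = more than half of replicate wells show activity change below -50%, luminescence cut by over half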;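 note: luciferase reports HSF-1 transcriptional activity via heat shock element; 0% = median of DMSO wells and -100% = zero luminescence signal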
# TROY NFkB inh: blocks TROY-dependent signaling in reporter cells; Q293 LMP1-TROYcd NF-kB luciferase reporter, 4 h; inhibition, % at 10 µM; 360,000 tested, 0.98% active;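 active = compounds whose plate-normalised and pattern-corrected inhibition of the luciferase reporter signal at the single screening dose is 50% or more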
# LGR2 antag: Drosophila LGR2 receptor signaling inhibition; AID 720647; HEK293 LGR2, CRE-luciferase, bursicon-stimulated, 4 h; 380,000 tested, 0.35% active; inhibition, % at 9.99 µM;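 active = drop in luminescence signal, shown as inhibition above about 50% in the replicate tests, limit read from the data, passing the limit was not always enough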;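 note: agonist challenge used bursicon conditioned medium at about half maximal strength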
# HSF1 activator: increases HSF-1 driven luciferase reporter signal; NIH3T3-HGL HSF-1 luciferase reporter, MG132, 8 h; 100% = twice DMSO control signal; activation, % at 9 µM; 300,000 tested, 1.7% active; AID 504408;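 active = mean replicate activation of at least 50% with a set share of replicates each reaching 50%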;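 note: 0% = median of the neutral control wells and 100% = twice that signal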
# LMP1 NFkB inh: reduces LMP1-driven NF-kappaB luciferase signal; AID 504558; 350,000 tested, 0.69% active; LMP1-induced NF-kappaB luciferase reporter cells, luminescence; inhibition, % at 12.5 µM; in the data active = inhibition above about 41%;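 note: 0% = neutral control wells and 100% = reference inhibitor control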
# TWEAK Fn14 block: blocks TWEAK-Fn14 interaction in a reporter cell assay; TWEAK-stimulated Fn14 reporter cells, luciferase luminescence, 8 h; inhibition, % at 10 µM; 360,000 tested, 2% active; AID 1159606; in the data active = inhibition above about 50%
# * = called active by the depositor; . = no result given.
SMILES,HSF1 inh,TROY NFkB inh,LGR2 antag,HSF1 activator,LMP1 NFkB inh,TWEAK Fn14 block
Cn1cnc(CCNC(=O)C[C@@H]2CC[C@H]3[C@@H](COC[C@H](O)CN3C(=O)Nc3ccccc3)O2)c1,.,.,16,.,.,.
S=C(NCc1ccccc1)Nc1cccc2cnccc12,4,42,12,7,20,77*
CC1=NNC(=O)C1CC(=O)N/N=C/C(Br)=C/c1ccccc1 (stereo unspecified),-10,-13,-14,-8,2,14
O=C1OC(c2ccccc2)(c2ccc3cc(O)ccc3c2)c2ccccc21 (stereo unspecified),.,29,.,.,6,60*
COc1ccc(C(C)=O)cc1CSc1nnc(Nc2ccccc2)s1,4,40,12,1,22,70*
Cc1nc2c(O)c3c(c(O)c2nc1C)C1C=CC3CC1,.,-6,0,.,68*,12
CC(C)C#Cc1ccc2c(c1)O[C@H](CN(C)C)[C@H](C)CN([C@H](C)CO)S2(=O)=O,.,.,-4,.,.,.
COC(=O)c1sccc1NC(=O)Nc1ccc(C)cc1,.,-23,-108,.,-2,-7
CCOC(=O)c1c(NC(=O)OC)sc(C(=O)N(CC)CC)c1C,-72*,14,.,-78,-4,-5
Cn1ncc2c(Nc3cccc(Cl)c3)nc(Nc3cccc(Cl)c3)nc21,2,21,-1,5,-4,60*
C[C@@H]1CN([C@@H](C)CO)S(=O)(=O)c2ccc(C#C[C@@H](C)O)cc2O[C@H]1CN(C)CC1CCCC1,.,.,-4,.,.,.
CCCn1c(SCC(=O)c2c(C)[nH]c(C)c2C(=O)OCC)nc2ccccc21,-61*,-2,2,-70,-2,11
COc1ccc(-n2cc(CN3CCCC3)c(-c3cccc(F)c3)n2)cc1,1,-24,-18,28,-1,-11
O=C(NC1CC1)c1[nH]c(C(F)(F)F)nc1-c1ccccc1,.,-1,-3,.,.,6
N#Cc1c(Oc2ccc3ccccc3c2)sc(C(=O)c2ccccc2)c1N,10,5,.,18,58*,40
Cc1ccc(C2(C)NC(=O)N(CC(=O)NCCC3=CCCCC3)C2=O)cc1 (stereo unspecified),-1,10,.,-2,-22,-7
O=C(C1CC1)N1CC(=O)N2[C@@H](CO)[C@@H](c3ccc(C#CCc4ccccc4)cc3)[C@@H]2C1,.,.,13,.,.,.
CCOc1ccc2nc(NC(=O)C3CCCO3)sc2c1 (stereo unspecified),13,-58,-21,19,-7,29
COc1cccc(S(=O)(=O)N[C@H]2C=C[C@@H](CC(=O)NCc3ccncc3)O[C@H]2CO)c1,.,.,-1,.,.,.
Cc1ccc(S(=O)(=O)N2C[C@H]3n4c(=O)ccc(=O)n4C[C@H](OC(=O)NCc4ccccc4)[C@@]3(O)C2)cc1,.,-6,31,.,3,-2
COc1cccc(C#Cc2ccc([C@H]3[C@@H](CO)N4C(=O)CN(C(=O)C5CC5)C[C@@H]34)cc2)c1,.,.,3,.,.,.
O=C(Nc1ccccc1O)c1ccc(NS(=O)(=O)c2cccc3cccnc23)cc1,-17,-1,-45,-22,47*,-170
CCC(=O)N1CCC2(CC1)CN(S(=O)(=O)c1ccccc1)[C@@H](CO)c1[nH]c3cc(OC)ccc3c12,.,.,3,.,.,.
O=C1CC(C(=O)Nc2ccccc2)C2(CCCCC2)O1 (stereo unspecified),-3,9,.,0,65*,-5
Cc1cc(NC(=O)CSc2c3c(nc4ccccc24)CCC3)no1,57,16,13,72*,-5,19
SMILES,HSF1 inh,TROY NFkB inh,LGR2 antag,HSF1 activator,LMP1 NFkB inh,TWEAK Fn14 block
C[C@@H]1CN([C@H](C)CO)C(=O)c2cc(NC(=O)CCC(F)(F)F)ccc2O[C@@H]1CN(C)CC1CC1,.,.,-13,.,.,.
CN(C(=O)c1ccco1)c1nc(-c2ccc(F)cc2)cs1,36,-25,-41,83*,-19,-6
COc1cccc(C(=O)Nc2ccc3c(c2)OC[C@@H](C)N(C)C[C@@H](C)[C@H](OC)CN(C)C3=O)c1,.,.,-16,.,.,.
O=C(NCCCN1CCCCC1)c1ccc2c(c1)NC(=O)c1ccccc1S2,-11,16,16,-6,57*,8
O=C(C[C@@H]1CC[C@@H]2[C@H](COC[C@@H](O)CN2S(=O)(=O)c2ccc(Cl)cc2)O1)NCCN1CCCC1,.,.,9,.,.,.
O=C1CC(N2CCN(c3nc4ccccc4s3)CC2)C(=O)N1c1ccc(F)cc1 (stereo unspecified),2,21,.,8,-9,10
O=C(Cc1ccccc1)Nc1ccc(NC(=O)c2ccco2)nc1,17,-91,.,44,-33,-13
C[C@@H]1CN([C@H](C)CO)C(=O)c2cc(NC(=O)NC3CCCCC3)ccc2O[C@H]1CN(C)S(=O)(=O)c1cn(C)cn1,.,.,14,.,.,.
O=C(CCCCCCCC(=O)c1ccccc1)c1ccccc1,8,-22,.,6,-20,3
Cc1ccsc1C1C(C#N)=C(N)Oc2n[nH]c(C)c21 (stereo unspecified),1,6,9,2,-12,61*
COc1ccc2cnn(CCOc3ccccc3)c(=O)c2c1OC,14,33,.,8,11,51*
O=C(Nc1ccc(NC(=O)c2ccco2)nc1)c1ccco1,15,12,60*,3,45*,74*
COc1ccccc1NC(=O)N[C@@H]1CC[C@H](CCNS(=O)(=O)c2ccc(F)cc2)O[C@@H]1CO,.,.,7,.,.,.
CCCCn1c(CN2CCN(c3cccc(Cl)c3)CC2)nc2c1c(=O)[nH]c(=O)n2C,-3,0,11,-14,10,17
CCOc1cc(/C=C(\CC(=O)O)c2nc3ccccc3s2)ccc1OC,0,37,-13,-11,-4,62*
CC(C)C(=O)Nc1ccc(NC(=O)c2ccccn2)cn1,4,42,.,32,33,76*
CC(C)(CO)CNC(=O)CCc1nnc(C2(c3ccc(Cl)cc3)CCC2)o1,-2,-9,-3,16,-3,-1
COc1cccc(NC(=O)N[C@@H]2CC[C@@H](CC(=O)N3CCOCC3)O[C@H]2CO)c1,.,.,-12,.,.,.
Cc1ccc([N+](=O)[O-])cc1Nc1nc(N2CCCC2)nc(N2CCCC2)n1,-3,-6,7,-14,-4,52*
CO[C@@H]1CC[C@H]2CCN(C)C(=O)CCCN(C)C(=O)c3cccc(C#N)c3OC[C@H]1O2,.,.,-7,.,.,.
C[C@@H]1CN([C@H](C)CO)C(=O)c2cc(Br)cnc2O[C@H]1CN(C)C(=O)C1CC1,.,.,2,.,.,.
CC1CN(C(=S)NC(=O)C2CCCCC2)CC(C)O1 (stereo unspecified),12,10,3,52*,-5,6
Clc1c(-c2ccccc2)nnn1-c1ccccc1,41,-82,-80,75*,-46,-7
COc1ccc(/C=N/Nc2nnc(C)n2N)cc1OC,27,32,-7,43,60*,-24
Cc1cccnc1C1=NOC(Cc2ccccc2)C(=O)N1Cc1ccc(F)cc1 (stereo unspecified),.,-61,12,.,.,19
